# From PubChem BioAssay (NCATS)
# Records with an inconclusive call do not appear. Entries that show only a call come without a potency. Active and inactive are the calls of the source. Unless noted, the call rests on the fitted dose curve; in most records, active means well fitted curve in the direction sought with a large enough effect; inconclusive means small, poorly fitted or top-dose-only effect, or another doubt; inactive means no such curve, though single readings can be large; an effect the other way counts as inactive or inconclusive.
# Columns and labels:
# [1] = qHTS Assay for Lipid Storage Modulators (AID 1519; calls by dose curve); conditions: Drosophila S3 cells, BODIPY lipid droplet/cell ratio, laser cytometry, cells loaded with oleic acid; for activity change, negative = inhibition: at 57.5 µM (top of the series)
# How it was run: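 Cells seeded at 5,000 per well were treated with compounds over a concentration series and loaded with oleic acid (400 uM, as added). Lipid droplet fluorescence (488 nm excitation, 500-530 nm channel) was read by laser-scanning cytometry and normalized to 20 uM Triacsin C.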
# [2] = molecular target: Ubiquitin carboxyl-terminal hydrolase 1 (Homo sapiens) (UniProt O94782); experiment: Inhibitors of USP1/UAF1: Pilot qHTS (AID 504865); conditions: purified USP1/UAF1, Ub-rhodamine cleavage fluorescence; series mostly up to 114 µM; further: nearly all actives have a fitted effect of over 35% in size; further: potency means the concentration at half of the fitted maximal effect;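 on activity change, negative = inhibition: rhodamine fluorescence freed from ubiquitin-rhodamine substrate followed over time; top concentration of the series differs between compounds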
# How it was run: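 Deubiquitinase activity followed as kinetic rhodamine fluorescence release from 150 nM Ub-Rho. 1 nM USP1/UAF1 with compound, after 15 min room-temperature preincubation, in HEPES pH 7.8 buffer containing TCEP, EDTA, BSA and Tween-20.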
# [3] = S16 Schwann cell viability assay (CellTiter-Glo assay) (AID 624031); conditions: S16 rat Schwann cells viability, 24 h; series mostly up to 25.7 µM;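 further: cellular ATP luminescence as a viability measure; nearly all actives have a fitted effect of over 70% in size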
# How it was run: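 Native S16 rat Schwann cells in DMEM/10% FBS without phenol red were incubated overnight, then exposed to compounds for 24 h at 37 °C/5% CO2. Viability was read as ATP luminescence (CellTiter-Glo), normalized to no-cell wells and DMSO (0%).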
# [4] = qHTS profiling for inhibitors of Plasmodium falciparum proliferation (AID 504749); further: potency means the concentration at half of the fitted maximal effect; on all read-outs here: nearly all actives have a fitted effect of over 60% in size; conditions: P. falciparum in erythrocytes, SYBR Green DNA, 72 h; for activity, negative = inhibition: at 28.7 µM (top of the series)
# How it was run: (§1)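 Parasite proliferation within erythrocytes, 72 h exposure. Endpoint: SYBR Green I fluorescence after overnight lysis at room temperature. Controls: 0.29 uM artemisinin, DMSO.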
# CP192 = experiment: as above; conditions: P. falciparum in erythrocytes, SYBR Green DNA, 72 h; series mostly up to 12.8 µM
# How it was run: as §1
# CP201 = experiment: as above; conditions: P. falciparum in erythrocytes, SYBR Green DNA, 72 h; series mostly up to 12.8 µM
# How it was run: as §1
# CP262 = experiment: as above; conditions: P. falciparum in erythrocytes, SYBR Green DNA, 72 h; series mostly up to 12.8 µM
# How it was run: as §1
# CP269 = experiment: as above; conditions: P. falciparum in erythrocytes, SYBR Green DNA, 72 h; series mostly up to 12.8 µM
# How it was run: as §1
# CP305 = experiment: as above; conditions: P. falciparum in erythrocytes, SYBR Green DNA, 72 h; series mostly up to 12.8 µM
# How it was run: as §1
# CP315 = experiment: as above; conditions: P. falciparum in erythrocytes, SYBR Green DNA, 72 h; series mostly up to 12.8 µM
# How it was run: as §1
# CP325 = experiment: as above; conditions: P. falciparum in erythrocytes, SYBR Green DNA, 72 h; series mostly up to 12.8 µM
# How it was run: as §1
# CP329 = experiment: as above; conditions: P. falciparum in erythrocytes, SYBR Green DNA, 72 h; series mostly up to 12.8 µM
# How it was run: as §1
# FAB9 = experiment: as above; conditions: P. falciparum in erythrocytes, SYBR Green DNA, 72 h; series mostly up to 12.8 µM
# How it was run: as §1
# JCK = experiment: as above; conditions: P. falciparum in erythrocytes, SYBR Green DNA, 72 h; series mostly up to 12.8 µM
# How it was run: as §1
# PC49 = experiment: as above; conditions: P. falciparum in erythrocytes, SYBR Green DNA, 72 h; series mostly up to 12.8 µM
# How it was run: as §1
# [5] = measured here: cell count channel max response
# [6] = measured here: lipid channel max response
# Ubiquitin carboxyl-terminal hydrolase 1 (Homo sapiens), sequence (O94782 whole entry, looked up): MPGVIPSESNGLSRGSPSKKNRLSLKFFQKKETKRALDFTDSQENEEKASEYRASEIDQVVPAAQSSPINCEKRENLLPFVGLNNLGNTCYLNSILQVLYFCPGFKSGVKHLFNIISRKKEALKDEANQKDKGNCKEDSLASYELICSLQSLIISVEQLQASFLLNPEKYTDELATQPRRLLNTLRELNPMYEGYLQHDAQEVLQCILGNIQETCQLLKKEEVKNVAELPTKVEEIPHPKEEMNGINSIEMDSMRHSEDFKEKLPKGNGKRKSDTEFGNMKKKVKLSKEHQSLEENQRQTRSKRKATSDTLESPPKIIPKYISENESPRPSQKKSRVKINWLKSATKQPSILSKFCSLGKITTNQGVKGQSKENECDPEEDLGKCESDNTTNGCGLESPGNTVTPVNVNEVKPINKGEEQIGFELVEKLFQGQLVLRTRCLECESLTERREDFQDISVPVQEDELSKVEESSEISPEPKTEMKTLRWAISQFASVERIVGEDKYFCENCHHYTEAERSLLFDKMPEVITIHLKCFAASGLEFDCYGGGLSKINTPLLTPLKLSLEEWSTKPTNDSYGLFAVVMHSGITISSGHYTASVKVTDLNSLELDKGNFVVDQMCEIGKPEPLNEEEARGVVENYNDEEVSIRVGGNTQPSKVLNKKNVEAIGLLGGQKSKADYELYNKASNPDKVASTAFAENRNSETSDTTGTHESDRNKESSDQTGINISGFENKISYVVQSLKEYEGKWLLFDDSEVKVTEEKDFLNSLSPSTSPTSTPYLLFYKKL
SMILES,"activity change, negative = inhibition [1]","max response [1, 5] [%]","max response [1, 6] [%]",Potency [2],outcome [3],"activity, negative = inhibition ([4]; parasite line A)","activity, negative = inhibition ([4]; parasite line B)",Potency (CP192),Potency (CP201),Potency (CP262),Potency (CP269),Potency (CP305),Potency (CP315),Potency (CP325),Potency (CP329),Potency (FAB9),Potency (JCK),Potency (PC49),Potency ([4]; parasite line B)
O=C(O)C1(O)C[C@H](O)C(O)[C@@H](O)C1 (stereo partly specified),-0.572% (inactive),-6.02,-7.19,inactive,,,,,,,,,,,,,,,
N[C@H](CO)Cc1cnc[nH]1,3.9% (inactive),11.7,15.8,inactive,,,,,,,,,,,,,,,
O=C(O)C1OC(O)C(O)C(O)C1O (stereo unspecified),-3.53% (inactive),-1.15,-5.5,inactive,,,,,,,,,,,,,,,
COC(=O)N/N=C/C1=C[N+](=O)c2ccccc2[N+]1=O,12.7% (inactive),5.74,17.7,,inactive,-2.61% (inactive),-4.8% (inactive),inactive,inactive,inactive,inactive,inactive,inactive,inactive,inactive,inactive,inactive,inactive,
CCC(=O)O[C@@]1(C(=O)CCl)C(C)CC2C3CCC4=CC(=O)C=C[C@@]4(C)[C@]3(F)C(O)C[C@]21C (stereo partly specified),11.7% (inactive),9.83,20.1,,inactive,,,,,,,,,,,inactive,inactive,inactive,
CN(C)CCc1c[nH]c2ccc(CC3COC(=O)N3)cc12 (stereo unspecified),10.6% (inactive),-1.36,11.4,,inactive,-2.15% (inactive),12.7% (inactive),inactive,inactive,,inactive,inactive,inactive,inactive,inactive,inactive,inactive,inactive,
CC(=O)OCC(=O)[C@@]12OC3(CCCC3)OC1CC1C3CCC4=CC(=O)C=C[C@@]4(C)[C@]3(F)C(O)C[C@]12C (stereo partly specified),9.16% (inactive),-2.26,7.71,,inactive,,,inactive,inactive,inactive,inactive,inactive,inactive,inactive,inactive,inactive,inactive,inactive,
C[C@@]12CCC(=O)C=C1C=CC1C2CC[C@]2(C)C1CC[C@@]21CCC(=O)O1 (stereo partly specified),7.74% (inactive),3.63,12.9,inactive,inactive,,-24.2% (inactive),inactive,inactive,inactive,inactive,inactive,inactive,inactive,inactive,inactive,inactive,inactive,
CC1=C(C2=C(C)C(C(C)C)C3=C(C(=O)C(O)C3O)C2O)C(O)C2=C(C(O)C(O)C2=O)C1C(C)C (stereo unspecified),1.34% (inactive),12.4,12.8,inactive,,,,,,,,,,,,,,,
COC1OC2COC(c3ccccc3)OC2C(O)C1O (stereo unspecified),1.99% (inactive),4.47,4.04,inactive,,,,,,,,,,,,,,,
NCC1CCC(N)C(O[C@@H]2C(O)[C@H](O[C@H]3OC(CO)C(O)C(N)C3O)[C@@H](N)C[C@H]2N)O1 (stereo partly specified),9.66% (inactive),28.1,44.9,inactive,inactive,7.73% (inactive),10.2% (inactive),inactive,inactive,inactive,inactive,inactive,inactive,inactive,inactive,inactive,inactive,inactive,
COC(=O)CCCC[C@@H]1SC[C@@H]2NC(=O)N[C@@H]21,0.0624% (inactive),-0.817,0.263,inactive,,,,,,,,,,,,,,,
N[C@H](Cc1ccc(O)cc1)C(=O)O,2.68% (inactive),-25.6,-23,inactive,,,,,,,,,,,,,,,
CC1(C)SC2C(N3C(=O)C(c4ccccc4)NC3(C)C)C(=O)N2C1C(=O)O (stereo unspecified),8.56% (inactive),12.6,31,,inactive,-1.6% (inactive),9.57% (inactive),inactive,inactive,inactive,inactive,inactive,inactive,inactive,inactive,inactive,inactive,inactive,
CCC1OC(=O)CC(O)C(C)[C@@H](O[C@@H]2OC(C)[C@H](O[C@@H]3C[C@@](C)(O)C(O)C(C)O3)C(N(C)C)C2O)[C@H](CC=O)CC(C)C(=O)/C=C/C(C)=C/[C@@H]1COC1OC(C)C(O)C(OC)[C@@H]1OC (stereo partly specified),0.0526% (inactive),-1.62,4.9,inactive,inactive,,,,,,,,,,,inactive,inactive,inactive,
CCC1OC(=O)C(C)[C@@H](O[C@H]2C[C@@](C)(OC)C(O)C(C)O2)C(C)[C@@H](O[C@@H]2OC(C)CC(N(C)C)C2O)[C@@](C)(O)CC(C)C(=O)[C@@H](C)C(O)[C@]1(C)O (stereo partly specified),-1.12% (inactive),15.2,17.2,inactive,inactive,,,inactive,inactive,inactive,inactive,inactive,inactive,inactive,inactive,inactive,inactive,inactive,11.2 µM (active)
NC(=O)NCCC[C@H](N)C(=O)O,-0.41% (inactive),-16.4,-15.2,inactive,,,,,,,,,,,,,,,
CCC(C)C(=O)OC1CC(O)C=C2C=CC(C)C(CCC(O)CC(O)CC(=O)O)C21 (stereo unspecified),5.21% (inactive),11.3,17.6,inactive,inactive,-1.64% (inactive),-21.8% (inactive),inactive,inactive,inactive,inactive,inactive,inactive,inactive,inactive,inactive,inactive,inactive,
O=C1c2ccccc2C(=O)c2c(O)c(O)cc(O)c21,12.2% (inactive),-4.21,7.97,25.1 µM (active),,,,,,,,,,,,,,,
